Measured values as given in PubChem BioAssay (NCATS).
Results filed as inconclusive are left out. Unmarked numbers belong to inactive results. Activity calls are given as the source filed them. The call rests on the fitted dose curve; in most records, active means well fitted cell-killing curve with a large enough effect; inconclusive means small, poorly fitted or top-dose-only effect; inactive means flat fitted curve, though single readings scatter.
Potency means the concentration at half of the fitted maximal effect.

Experiment: qHTS of pediatric cancer cell lines to identify multiple opportunities for drug repurposing: Primary screen for BT-37 cells (AID 1347094);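 on activity change, negative = cytotoxic: plate controls were DMSO for no effect and bortezomib for full effect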
Details: BT-37 viability, CellTiter-Glo luminescence, 48 h; series mostly up to 57.3 µM; activity change, negative = cytotoxic: at the top concentration
Procedure, shortened: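 Following a 5-hour attachment period, cells at 500-1,000/well received compounds and were cultured for 48 hours. CellTiter-Glo was added and luminescence read to estimate viable, metabolically active cells.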
In the case of `C[C@]12CC[C@H]3[C@@H](CCC4=CC(=O)CC[C@@]43C)[C@H]1CC[C@H]2OC(=O)CCC1CCCC1`, the “activity change, negative = cytotoxic” value is reported as 1.13%.
For `c1cc2c(cc1[C@H]1OC[C@H]3[C@H]1CO[C@H]3c1ccc3c(c1)OCO3)OCO2`, the “activity change, negative = cytotoxic” value was 2.64%.
With `C[C@@H]1CC[C@@]2(OC1)O[C@H]1C[C@H]3[C@@H]4CC=C5C[C@@H](O[C@@H]6O[C@H](CO)[C@@H](O[C@@H]7O[C@@H](C)[C@H](O)[C@@H](O)[C@@H]7O)[C@H](O)[C@@H]6O[C@@H]6O[C@@H](C)[C@H](O)[C@@H](O)[C@@H]6O)CC[C@]5(C)[C@@H]4CC[C@]3(C)[C@@H]1[C@H]2C` the Potency was 6850 nM (active).
With `N#C[C@H](O[C@@H]1O[C@H](CO[C@@H]2O[C@H](CO)[C@H](O)[C@H](O)[C@H]2O)[C@H](O)[C@H](O)[C@H]1O)c1ccccc1` the Potency was 24300 nM (active).
With `S=C(SSC(=S)N1CCCCC1)N1CCCCC1` the Potency was 309 nM (active).
With `COc1ccc(N(C(=O)Oc2c(C)cccc2C)c2ccnc(Nc3ccc(N4CCN(C)CC4)cc3)n2)c(OC)c1` the Potency was 15300 nM (active).
With `CC(N[C@H]1C[C@H]1c1ccccc1)c1ccc2c(c1)OCCO2` (stereo not given in full) the “activity change, negative = cytotoxic” value was -2.14%.
In the case of `CC(=O)Nc1ccc(OC[C@](C)(O)C(=O)Nc2ccc([N+](=O)[O-])c(C(F)(F)F)c2)cc1`, the “activity change, negative = cytotoxic” value is reported as 2.71%.
For `CC(C)[C@H]1C(=O)N[C@H](CO)Cc2c[nH]c3cccc(c23)N1C`, the “activity change, negative = cytotoxic” value was 26.7%.
In the case of `C[C@@]12OC(=O)[C@]1([C@@H](O)[C@@H]1C=CCCC1)NC(=O)[C@H]2CCCl`, the Potency is reported as 96.8 nM (active).
In the case of `O=C(Nc1ccncc1)C(=O)c1cn(Cc2ccc(Cl)cc2)c2ccccc12`, the Potency is reported as 217 nM (active).
In the case of `N=c1c2c(-c3ccccc3)c(-c3ccccc3)n(Cc3ccccc3)c2ncn1C1CCC(O)CC1` (stereo not given), the Potency is reported as 968 nM (active).
For `CC[C@@H]1[C@@H](C)O[C@@](O)([C@@H](C)[C@H](O)[C@H](C)[C@H]2OC(=O)C=CC=C[C@@H](C)[C@@H]([C@@H](C)[C@@H](O)[C@H](C)[C@@]3(O)C[C@H](O[C@H]4C[C@H](O)[C@H](O)[C@H](C)O4)[C@H](CC)[C@@H](C)O3)OC(=O)C=CC=C[C@@H]2C)C[C@H]1O[C@H]1C[C@H](O)[C@H](O)[C@H](C)O1`, the Potency was 685 nM (active).
With `CC(=O)[O][Hg][c]1ccccc1` the Potency was 2190 nM (active).
For `Cc1ccccc1-n1c(Cn2cnc3c(N)ncnc32)nc2cccc(C)c2c1=O`, the Potency was 3850 nM (active).
In the case of `CCOC(=O)Nc1ccc(NCc2ccc(F)cc2)cc1N`, the “activity change, negative = cytotoxic” value is reported as -5.84%.
For `COc1ccc2c(c1)[C@]13CCCCC1C(C2)N(C)CC3` (stereo not given in full), the “activity change, negative = cytotoxic” value was -0.399%.
In the case of `CC(C)[C@]12O[C@@H]1[C@@H]1O[C@]13[C@]1(O[C@H]1C[C@@H]1C4=C(CC[C@@]13C)C(=O)OC4)[C@H]2O`, the Potency is reported as 1 nM (active).
For `O=C(Oc1ccc([N+](=O)[O-])cc1)N1CCN(Cc2cccc(Oc3ccccc3)c2)CC1`, the “activity change, negative = cytotoxic” value was -10.6%.
With `Clc1ccccc1C(c1ccccc1)(c1ccccc1)n1cccn1` the “activity change, negative = cytotoxic” value was 1.69%.
In the case of `CC1=C(O)C(=O)C=C2C1=CC=C1[C@@]2(C)CC[C@@]2(C)[C@@H]3C[C@](C)(C(=O)O)CC[C@]3(C)CC[C@]12C`, the Potency is reported as 4850 nM (active).
In the case of `C=CCON=C(C[C@H]1O[C@@H]2O[C@]3(C)CC[C@@H]4[C@H](C)CC[C@@H]([C@H]1C)[C@@]24OO3)[C@H]1O[C@@H]2O[C@]3(C)CC[C@H]4[C@H](C)CC[C@@H]([C@@H]1C)[C@@]24OO3`, the Potency is reported as 432 nM (active).
For `CC=C(C)C(=O)O[C@H]1C(C)=C2[C@@H]3OC(=O)[C@@](C)(O)[C@@]3(O)[C@@H](OC(=O)CCC)C[C@](C)(OC(C)=O)[C@@H]2[C@@H]1OC(=O)CCCCCCC`, the Potency was 17.2 nM (active).
In the case of `CC(C)(O)C=CC(=O)[C@](C)(O)[C@H]1[C@H](O)C[C@]2(C)[C@@H]3CC=C4[C@@H](C=C(O)C(=O)C4(C)C)[C@]3(C)C(=O)C[C@@]12C`, the Potency is reported as 1370 nM (active).
With `CCOC(=O)c1c(C(C#N)=CN)c2ccc(Cl)c(Cl)c2n1C` the “activity change, negative = cytotoxic” value was -1.9%.
